Records with an inconclusive call do not appear. A call without a number means that no potency is given here. A number with no mark means an inactive call. Active and inactive are the calls of the source. Calls follow the shape of the dose curve; as a rule, active = well fitted cell-killing curve with a large enough effect in the repeat runs; inconclusive = weak or mixed curves; inactive = flat fitted curve, though single readings scatter.
Assay: qHTS RealTime-Glo MT Cell Viability Assay in HepG2 cells - 32 hour (AID 1224877); also: nearly all actives have a fitted effect of over 55% in size
Details: RealTime-Glo luminescence; series mostly up to 76.8 µM
Text: U.S. Tox21 Program National Center for Advancing Translational Sciences [NCATS] NIH Chemical Genomics Center [NCGC] U.S. Environmental Protection Agency [EPA] National Institutes of Environmental Health Sciences [NIEHS] National Toxicology Program [NTP] U.S. Food and Drug Administration [FDA] Tox21 Assay Overview: Measure of cell viability is critical in the cell-base assay. Analysis of cell viability is necessary for the characterization of cell responses to cytotoxic drugs and environmental stress. A RealTime-Glo MT Cell Viability Assay to monitor cell viability in real time of continues cell culture during 40 hours of compound treatment was used to screen Tox21 10K library compounds in HepG2 cells. The RealTime-Glo MT Cell Viability Assay is a nonlytic, homogeneous, bioluminescent method to measure cell viability in real time using a simple, plate-based method. The assay involves adding NanoLuc luciferase and a cell-permeant prosubstrate to cells in culture. Viable cells reduce the proprietary prosubstrate to generate a substrate for NanoLuc luciferase. This substrate diffuses from cells into the surrounding culture medium, where it is rapidly used by the NanoLuc Enzyme to produce a luminescent signal. The signal correlates with the number of viable cells, making the assay well suited for cytotoxicity studies.
Tox21 Assay Protocol Summary: The mixture of HepG2 cell suspension and reagents were dispensed at 600cells/6 ul/well in 1536-well tissue culture treated black solid bottom plates using a Multidrop dispenser. After the assay plates were incubated at a 37 C/5% CO2 incubator for 5 hours, 23 nL of compounds dissolved in DMSO, positive and negative controls was transferred to the assay plate by a pintool work station. The plates were incubated at 37 C for 40 hours. The luminescence intensity were measured at 0h, 8h, 16h, 24h, 32h and 40h time points using ViewLux plate reader during compound treatment.
Potency is read from the fitted curve at half-maximal effect.

SMILES	Potency	activity change, negative = cytotoxic
CCCCCCCCCCC[C@@H](C[C@@H]1OC(=O)[C@H]1CCCCCC)OC(=O)[C@H](CC(C)C)NC=O	inactive	
c1ccc(C(O[C@@H]2CCCN(CCc3ccc4c(c3)OCO4)C2)c2ccccc2)cc1	inactive	
CC1(C)CCC[C@]2(C)[C@H]3CCO[C@]3(C)CC[C@@H]12	inactive	
COC1=C(OC)C(=O)C(CCCCCCCCCCO)=C(C)C1=O	inactive	
COc1ccc2cc1Oc1ccc(cc1)C[C@H]1c3c(cc4c(c3Oc3cc5c(cc3OC)CCN(C)[C@@H]5C2)OCO4)CCN1C	23.9 µM (active)	
C#CC1(O)CC[C@H]2[C@@H]3CCC4=CCCC[C@@H]4[C@H]3CC[C@@]21C (stereo not given in full)	23.9 µM (active)	
c1ccsc1	inactive	
Cc1ccc(C)cc1	inactive	
CCC(C)[O-].CCC(C)[O-].CCOC(=O)/C=C(/C)[O-].[Al+3]	inactive	
OC[C@@H](O)[C@@H](O)CO	inactive	
c1cnccn1	inactive	
CCCC[P+](C)(CCCC)CCCC	inactive	
CN1CCN2c3ccccc3Cc3ccccc3C2C1 (stereo not given)	inactive	
CC(C)=CCC1=C(O)c2ccccc2C(=O)C1=O	inactive	
COC(=O)c1ccccc1OC	inactive	
CCCCCCOC(=O)C(C)CC (stereo not given)	inactive	
CC(C)(C)c1ccc(C(O)CCCN2CCC(C(O)(c3ccccc3)c3ccccc3)CC2)cc1 (stereo not given)	5.35 µM (active)	
O=C(O)Cc1ccc2c(c1)C(=O)c1ccccc1CO2	inactive	
C=CC(=O)Nc1cc2c(Nc3ccc(F)c(Cl)c3)ncnc2cc1OCCCN1CCOCC1	9.52 µM (active)	
OC[C@H]1O[C@H](O[C@H]2O[C@H](CO)[C@@H](O)[C@H](O)[C@H]2O)[C@H](O)[C@@H](O)[C@@H]1O	inactive	

SMILES	Potency	activity change, negative = cytotoxic
CC(=O)[C@H]1CC[C@H]2[C@@H]3CCC4=CC(=O)CC[C@]4(C)[C@H]3CC[C@]12C	inactive	
CCC(COC(=O)CCS)(COC(=O)CCS)COC(=O)CCS	inactive	
C1CCC(SSC2CCCCC2)CC1	inactive	
O=C(O)c1cc(=O)c2ccccc2o1	inactive	
CCN(CC)c1ccc2c(-c3ccc(S(=O)(=O)O)cc3S(=O)(=O)[O-])c3ccc(=[N+](CC)CC)cc-3oc2c1	inactive	
FC(F)(F)c1cccc(Cl)c1	inactive	
CC(C)(C)NSc1nc2ccccc2s1	inactive	
CCN(CCN)c1cccc(C)c1	inactive	
O=C(O)CN(CCN(CC(=O)O)CC(=O)O)CC(=O)O		4.09% [at 2.72 µM]
CCCCCC/C=C\CCCCCCCC(=O)O	inactive	
C=Cc1cccc(C)c1	inactive	
CC1(C)CC(O)CC(C)(C)N1	inactive	
CCOC(=O)NNc1ccc(N(CC)CC(C)O)nn1 (stereo not given)	inactive	
Cl[Si](Cl)(c1ccccc1)c1ccccc1	inactive	
CN(C)Cc1ccccc1O	inactive	
CC1(C)CCC[C@]2(C)[C@H]3CC(=O)O[C@]3(C)CC[C@@H]12	inactive	
COCCOc1cc2cc(C(=O)NC3CCN(C(C)C)CC3)n(CC(=O)Nc3ccc(Cl)cn3)c2cn1	inactive	
Cc1ccc(C(C)C)cc2c(C)ccc1-2	inactive	
Oc1c(I)cc(Cl)c2cccnc12	inactive	
CN(C)Cc1cc(C(C)(C)C)c(O)c(C(C)(C)C)c1	inactive	
